Assay results reported in PubChem BioAssay AID1159580 (chemical genetic matrix, 2015).
The whole screen tested about 5,500 compounds, of which about 2,000 (36%) were called active. Not shown: some 18% with an inconclusive outcome. No stated cut-off is given here; in the data, active means normalized growth mostly below about 0.91 (no sharp cut-off); inconclusive means no clear call, values can overlap the other calls; inactive means mostly above about 0.92. The list shows a part of the results.

Assay: chemical genetic growth profiling, strain panel (AID 1159580);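 further: tested at 20 µM; growth read once vehicle control cultures reached saturation at 30 °C; 1 = growth at the plate median or of vehicle wells; lower values mean less growth of the strain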
Details: S. cerevisiae deletion strains, growth OD
[1] = locus YAL021C, strain ccr4, active compounds read low
[2] = locus YAL026C, strain drs2, active compounds read low
[3] = locus YAL030W, strain snc1, active compounds read low
[4] = locus YBL061C, strain skt5, active compounds read low
[5] = locus YBR009C, strain hhf1, active compounds read low
[6] = locus YBR023C, strain chs3, active compounds read low
[7] = locus YBR171W, strain sec66, active compounds read low
[8] = locus YBR231C, strain swc5, active compounds read low
[9] = locus YBR279W, strain paf1, active compounds read low
[10] = locus YCL011C, strain gbp2, active compounds read low
[11] = locus YCL016C, strain dcc1, active compounds read low
[12] = locus YCL061C, strain MRC1, active compounds read low
[13] = locus YCL069W, strain vba3, active compounds read low
[14] = locus YCR088W, strain abp1, active compounds read low
[15] = locus YDL005C, strain med2, active compounds read low
[16] = locus YDL040C, strain nat1, active compounds read low
[17] = locus YDR001C, strain nth1, active compounds read low
[18] = locus YDR069C, strain doa4, active compounds read low
[19] = locus YDR137W, strain rgp1, active compounds read low
[20] = locus YDR159W, strain sac3, active compounds read low
[21] = locus YDR297W, strain sur2, active compounds read low
[22] = locus YDR334W, strain swr1, active compounds read low
[23] = locus YDR335W, strain msn5, active compounds read low
[24] = locus YDR392W, strain spt3, active compounds read low
[25] = locus YEL003W, strain gim4, active compounds read low
[26] = locus YEL037C, strain rad23, active compounds read low
[27] = locus YEL061C, strain CIN8 (second series), active compounds read low
[28] = locus YER015W, strain faa2, active compounds read low
[29] = locus YER016W, strain bim1, active compounds read low
[30] = locus YER111C, strain swi4, active compounds read low
[31] = locus YER155C, strain BEM2 (second series), active compounds read low
[32] = locus YFR010W, strain ubp6, active compounds read low
[33] = locus YGL167C, strain pmr1, active compounds read low
[34] = locus YGL173C, strain kem1, active compounds read low
[35] = locus YGL227W, strain vid30, active compounds read low
[36] = locus YGL240W, strain doc1, active compounds read low
[37] = locus YGL253W, strain hxk2, active compounds read low
[38] = locus YHR013C, strain ard1, active compounds read low
[39] = locus YHR027C, strain rpn1, active compounds read low
[40] = locus YHR030C, strain SLT2, active compounds read low
[41] = locus YHR079C, strain IRE1, active compounds read low
[42] = locus YHR142W, strain chs7, active compounds read low
[43] = locus YJL092W, strain hpr5, active compounds read low
[44] = locus YJL095W, strain BCK1 (second series), active compounds read low
[45] = locus YJL095W, strain BCK1, active compounds read low
[46] = locus YJL115W, strain asf1, active compounds read low
[47] = locus YJL129C, strain trk1, active compounds read low
[48] = locus YJL154C, strain vps35, active compounds read low
[49] = locus YJL164C, strain tpk1, active compounds read low
[50] = locus YJL166W, strain qcr8, active compounds read low
[51] = locus YJR066W, strain TOR1, active compounds read low
[52] = locus YKL160W, strain elf1, active compounds read low
[53] = locus YKR026C, strain gcn3, active compounds read low
[54] = locus YKR091W, strain srl3, active compounds read low
[55] = locus YLL001W, strain dnm1, active compounds read low
[56] = locus YLL026W, active compounds read low
[57] = locus YLL041C, strain sdh2, active compounds read low
[58] = locus YLR027C, strain aat2, active compounds read low
[59] = locus YLR113W, strain HOG1, active compounds read low
[60] = locus YLR221C, strain rsa3, active compounds read low
[61] = locus YLR258W, strain gsy2, active compounds read low
[62] = locus YLR262C, strain YPT6 (second series), active compounds read low
[63] = locus YLR320W, strain mms22, active compounds read low
[64] = locus YLR342W, strain FKS1, active compounds read low
[65] = locus YLR357W, strain rsc2, active compounds read low
[66] = locus YLR370C, strain arc18, active compounds read low
[67] = locus YLR384C, strain iki3, active compounds read low
[68] = locus YML120C, strain ndi1, active compounds read low
[69] = locus YMR058W, strain fet3, active compounds read low
[70] = locus YMR125W, strain sto1, active compounds read low
[71] = locus YMR129W, active compounds read low
[72] = locus YMR205C, strain PFK2, active compounds read low
[73] = locus YMR231W, strain pep5, active compounds read low
[74] = locus YNL071W, strain lat1, active compounds read low
[75] = locus YNL183C, strain NPR1, active compounds read low
[76] = locus YNL209W, strain ssb2, active compounds read low
[77] = locus YNL248C, strain rpa49, active compounds read low
[78] = locus YNL322C, strain KRE1 (second series), active compounds read low
[79] = locus YNR049C, strain mso1, active compounds read low
[80] = locus YOR001W, strain rrp6, active compounds read low
[81] = locus YOR070C, strain gyp1, active compounds read low
[82] = locus YOR080W, strain dia2, active compounds read low
[83] = locus YOR083W, strain WHI5, active compounds read low
[84] = locus YOR106W, strain vam3, active compounds read low
[85] = locus YOR231W, strain MKK1, active compounds read low
[86] = locus YOR265W, strain rbl2, active compounds read low
[87] = locus YOR270C, strain vph1, active compounds read low
[88] = locus YOR290C, strain snf2, active compounds read low
[89] = locus YPL051W, strain arl3, active compounds read low
[90] = locus YPL078C, strain atp4, active compounds read low
[91] = locus YPL106C, strain sse1, active compounds read low
[92] = locus YPL240C, strain hsp82, active compounds read low
[93] = locus YPL256C, strain CLN2, active compounds read low

Measured: normalized growth

Nc1cc(C(Cl)=C(Cl)Cl)c(S(N)(=O)=O)cc1S(N)(=O)=O
inactive: [1] 0.98 | [2] 1 | [3] 1.02 | [4] 1.01 | [5] 0.992 | [6] 0.999 | [7] 1.02 | [8] 1.04 | [9] 1.01 | [10] 0.976 | [11] 0.978 | [12] 1.04 | [13] 1.01 | [14] 1.01 | [15] 1.01 | [16] 1.01 | [17] 1.02 | [18] 1.05 | [19] 0.998 | [20] 0.957 | locus YDR195W, strain ref2 0.998 | [21] 1.01 | [22] 1.01 | [23] 1.01 | [24] 0.978 | [25] 1.05 | [26] 1 | [27] 1 | [28] 1.02 | [29] 1 | [30] 1.01 | [31] 1.07 | [32] 1.02 | [33] 1.02 | [34] 1.04 | [35] 1 | [36] 1.04 | [37] 1.01 | [38] 1.03 | [39] 1.02 | [40] 0.977 | [41] 0.967 | [42] 1.02 | [43] 1.02 | [44] 0.997 | [45] 1.01 | [46] 1 | [47] 1.02 | [48] 0.999 | [49] 0.995 | [50] 1.06 | [51] 0.95 | [52] 1.02 | [53] 1.01 | [54] 0.992 | [55] 1.04 | [56] 1.02 | [57] 1.01 | [58] 1.02 | [59] 1 | [60] 0.981 | [61] 0.991 | [62] 1.06 | [63] 0.993 | [64] 1.04 | [65] 1.04 | [66] 1 | [67] 1.01 | [68] 1.03 | [69] 1.02 | [70] 0.972 | [71] 0.998 | [72] 1.03 | [73] 1.01 | [74] 0.991 | [75] 0.962 | [76] 0.994 | [77] 0.995 | [78] 1.01 | [79] 1 | [80] 1.02 | [81] 1 | [82] 1.02 | [83] 1.01 | [84] 1.04 | [85] 0.986 | [86] 1.01 | [87] 1.05 | [88] 0.964 | [89] 1.04 | [90] 1.06 | [91] 0.997 | [92] 1 | [93] 0.964

Cc1ncc([N+](=O)[O-])n1CC(C)O (stereo not drawn)
inactive: [1] 0.954 | [2] 0.956 | [3] 0.975 | [4] 0.974 | [5] 0.982 | [6] 0.995 | [7] 0.976 | [8] 0.992 | [9] 0.995 | [10] 0.968 | [11] 0.975 | [12] 0.924 | [13] 0.975 | [14] 0.986 | [15] 0.976 | [16] 0.978 | [17] 0.95 | [18] 0.966 | [19] 0.983 | [20] 0.972 | locus YDR195W, strain ref2 0.989 | [21] 0.982 | [22] 0.957 | [23] 0.982 | [24] 0.922 | [25] 0.977 | [26] 0.983 | [27] 0.964 | [28] 0.988 | [29] 0.983 | [30] 0.978 | [31] 0.994 | [32] 0.969 | [33] 0.981 | [34] 0.966 | [35] 0.985 | [36] 0.995 | [37] 0.981 | [38] 0.948 | [39] 0.987 | [40] 0.976 | [41] 0.979 | [42] 0.99 | [43] 0.961 | [44] 0.984 | [45] 0.991 | [46] 0.982 | [47] 0.966 | [48] 0.979 | [49] 0.966 | [50] 0.996 | [51] 0.883 | [52] 1 | [53] 0.984 | [54] 0.983 | [55] 0.988 | [56] 0.988 | [57] 0.982 | [58] 0.994 | [59] 1.01 | [60] 0.958 | [61] 0.974 | [62] 0.981 | [63] 0.96 | [64] 0.987 | [65] 0.959 | [66] 0.992 | [67] 0.998 | [68] 0.967 | [69] 0.971 | [70] 0.945 | [71] 0.965 | [72] 0.979 | [73] 0.972 | [74] 0.979 | [75] 0.891 | [76] 0.987 | [77] 0.946 | [78] 0.974 | [79] 0.978 | [80] 0.994 | [81] 0.985 | [82] 0.981 | [83] 0.997 | [84] 0.978 | [85] 0.991 | [86] 0.99 | [87] 0.97 | [88] 0.939 | [89] 1 | [90] 0.997 | [91] 0.931 | [92] 0.98 | [93] 0.965
